# Experimental data: article PMC4336329 (PLoS ONE, 2015)
# The campaign covered roughly 310,000 compounds. About 2,200 (0.71%) showed an effect of 50% or more. Effects have a minus sign here. The entries come from a sample that favours strong results as a whole.
# Target: human ether-à-go-go-related gene (hERG) potassium channel (human, UniProt Q12809)
# Assay: primary screen, population patch clamp on CHO cells stably expressing hERG; higher = less effect of the substance
# human ether-à-go-go-related gene (hERG) potassium channel, sequence (Q12809 whole entry, looked up): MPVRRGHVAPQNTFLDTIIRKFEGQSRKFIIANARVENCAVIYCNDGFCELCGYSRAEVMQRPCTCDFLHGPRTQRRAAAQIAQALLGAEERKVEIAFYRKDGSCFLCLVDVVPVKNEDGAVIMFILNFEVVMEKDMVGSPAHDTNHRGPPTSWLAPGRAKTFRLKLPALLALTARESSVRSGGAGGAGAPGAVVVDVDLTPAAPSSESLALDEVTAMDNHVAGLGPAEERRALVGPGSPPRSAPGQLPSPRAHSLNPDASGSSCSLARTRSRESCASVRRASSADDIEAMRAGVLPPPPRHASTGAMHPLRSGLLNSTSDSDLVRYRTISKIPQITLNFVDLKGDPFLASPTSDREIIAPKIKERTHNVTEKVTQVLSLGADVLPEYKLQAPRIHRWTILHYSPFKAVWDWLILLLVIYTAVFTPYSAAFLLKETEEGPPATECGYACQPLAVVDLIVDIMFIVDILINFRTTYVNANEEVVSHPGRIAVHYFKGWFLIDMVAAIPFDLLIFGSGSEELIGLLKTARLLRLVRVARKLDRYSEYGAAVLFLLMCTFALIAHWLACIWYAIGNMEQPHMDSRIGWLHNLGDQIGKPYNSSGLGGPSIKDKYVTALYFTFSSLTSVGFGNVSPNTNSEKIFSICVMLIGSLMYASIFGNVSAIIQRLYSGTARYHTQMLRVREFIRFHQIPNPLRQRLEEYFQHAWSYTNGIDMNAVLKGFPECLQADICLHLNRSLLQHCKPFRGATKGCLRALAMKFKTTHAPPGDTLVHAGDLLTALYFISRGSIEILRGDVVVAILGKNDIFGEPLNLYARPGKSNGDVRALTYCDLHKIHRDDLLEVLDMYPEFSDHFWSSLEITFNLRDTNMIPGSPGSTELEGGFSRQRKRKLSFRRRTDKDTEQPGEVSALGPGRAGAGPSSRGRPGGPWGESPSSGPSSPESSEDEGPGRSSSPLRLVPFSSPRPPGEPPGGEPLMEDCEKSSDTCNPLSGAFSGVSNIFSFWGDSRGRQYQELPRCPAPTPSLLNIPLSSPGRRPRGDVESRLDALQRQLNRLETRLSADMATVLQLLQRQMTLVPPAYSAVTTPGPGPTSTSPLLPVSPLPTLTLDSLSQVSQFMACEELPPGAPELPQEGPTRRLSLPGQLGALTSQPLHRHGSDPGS
row,Structure (SMILES),"hERG current change (%, negative = inhibition) at 1uM [%]"
1,O=C(c1ccc([N+](=O)[O-])cc1)N1CCN(Cc2ccccc2)CC1,-28.7
2,Cc1ccc(-n2cccn2)c(CN2CCCC(C(=O)c3ccc4c(c3)OCO4)C2)c1 (stereo not drawn),-83.5
3,Cc1nc(C)c(-c2ccccc2)c(=O)[nH]1,12.8
4,COc1cccc(CCc2nnc(N)s2)c1,13.2
5,COC(=O)[C@@H](NC(=O)c1ccccc1)[C@@H](C)O,5.85
6,CSc1ccc(CN2CCC(C(=O)NCc3ccc(C)cc3)CC2)cc1.O=C(O)C(=O)O,-76.1
7,O=C(CCN1C(=O)/C(=C/C=C/c2ccccc2)SC1=S)Nc1nccs1,-3
8,CC(C)CNC(=O)CSc1nnc(-c2ccccn2)n1Cc1ccccc1,7.89
9,O=S(=O)(N/N=C/c1cn(Cc2ccccc2)c2ccccc12)c1ccccc1,6.23
10,CN(C)c1cccc(C(=O)Nc2nc3ccccc3[nH]2)c1,14.7
11,COc1cc(C(=O)N(CCc2ccccc2)C2=CC3CCC(C2)N3C)cc(OC)c1OC.Cl.O (stereo not drawn),-13.5
12,C=CCNC(=O)c1sc(=S)n(-c2ccc(C(=O)OCC)cc2)c1N,2.24
13,CC(C)Cc1cc(CN2CCC(CO)(Cc3ccccc3)CC2)[nH]n1,-42.9
14,CCN(CC)S(=O)(=O)c1ccc(N/N=C/c2cc(OC)c(OC)cc2OC)nc1,17.4
15,CC1CCN(CCOCCOc2ccc(Br)cc2Cl)CC1.O=C(O)C(=O)O,-52
16,CCCCN(C)CCCNC(=O)c1cn(C)c2ccc(S(=O)(=O)N(C)C3CCCCC3)cc2c1=O,-45.6
17,COc1ccc(CCC(C)NCCc2ccc(Cl)cc2Cl)cc1 (stereo not drawn),-50.1
18,Cc1cccc(NC(=O)CSc2nnnn2C)n1,12.6
19,O=Cc1ccc(-c2ccc(C(=O)O)cc2)o1,-2.38
20,O=C1C2CCCCN2C(=O)N1CCCCN1CCN(c2ccc([N+](=O)[O-])cc2)CC1 (stereo not drawn),-80.7
21,Cc1ccc2c(CN3CC(C)CC(C)C3)cc(=O)oc2c1C (stereo not drawn),9.29
22,O=C(COc1ccc(-n2ccnc2)cc1)Nc1cccc(Cl)c1,-3.13
23,COc1ccc(C(=O)N/C(=C\c2ccco2)C(=O)NCCCn2ccnc2)cc1,-0.883
24,COc1ccc(N2CCN(C(=O)c3ccc4c(=O)n(Cc5ccc6c(c5)OCO6)c(=O)[nH]c4c3)CC2)cc1,25
25,O=C(Nc1ccc(-c2csc(Nc3ccccc3)n2)cc1)c1cc([N+](=O)[O-])cc(C(F)(F)F)c1,4.72
26,CC1CCN(S(=O)(=O)c2ccc3c(c2)n(C)c(=O)n3C)CC1,0.216
27,COc1cccc(CN2CCN(Cc3cc(OC)c(OC)cc3[N+](=O)[O-])CC2)c1.O=C(O)C(=O)O,-18.5

row,Structure (SMILES),"hERG current change (%, negative = inhibition) at 1uM [%]"
1,CCOc1ccc(CN2CCN(Cc3cnc(N4CCOCC4)s3)CC2CCO)cc1 (stereo not drawn),-19.2
2,CCN(CC(=O)Nc1ccccc1C(F)(F)F)C(=O)CCS(=O)(=O)c1ccc(Cl)cc1,9.68
3,O=C(c1cc2nc(-c3ccco3)cc(C(F)(F)F)n2n1)N1CCCc2ccccc21,16.9
4,Clc1ccc(-c2csc(N3CCN(c4ccccc4)CC3)n2)cc1,6.51
5,Cc1ccc2oc(=O)cc(CN3CCN(C/C=C/c4ccccc4)CC3)c2c1,-53.7
6,CC(OC(=O)c1ccc2ncsc2c1)C(=O)Nc1ncc(Cl)cc1Cl (stereo not drawn),8.58
7,CCn1c(SCC(=O)Nc2ccc(C)cc2)nc2nc3c(cc2c1=O)COC(C)(C)C3,-76.5
8,COc1ccc(CC2(CO)CCN(Cc3cnn(-c4ccccc4)c3)CC2)cc1,-57.2
9,Cc1cccn2c(=O)nc(SCC(=O)N3CCC(C)CC3)nc12,2.05
10,O=C(C1CCCN(S(=O)(=O)c2ccccc2)C1)N1CCN(c2ccc(F)cc2)CC1 (stereo not drawn),-62.4
11,COc1ccccc1/C=c1\sc2nc(-c3ccco3)nn2c1=O,17.5
12,COc1ccc(S(=O)(=O)NCC(c2cccnc2)N2CCN(Cc3ccccc3)CC2)cc1C (stereo not drawn),-65.5
13,COC(=O)c1ccc(NC(=O)CCN2CCN(CCC(=O)Nc3ccc(C(=O)OC)cc3)CC2)cc1,1.76
14,CCCn1c(=N)c(C#N)cc2c(=O)n3cccc(C)c3nc21,-20.2
15,CNC(=S)Nc1cc(C(F)(F)F)ccc1Cl,-4.86
16,Cc1ccccc1CN1CCC(n2nccc2NC(=O)c2cccnc2)CC1,4.68
17,CCCCCn1c(N)c(C(=O)NCCN2CCOCC2)c2nc3ccccc3nc21,-0.506
18,CC(=O)Nc1ccc(NC(=O)C(C)OC(=O)CNC(=O)c2cccs2)cc1 (stereo not drawn),12.5
19,CC(=O)O.CN(C)Cc1cn(CCC(=O)O)c2ccccc12,10.9
20,COC(=O)c1cc(Cl)cc(Cl)c1OS(=O)(=O)N(C)C,1.43
21,Cc1ccc(Cn2c(N3CCCCCC3)nc3c2c(=O)[nH]c(=O)n3C)cc1,2.45
22,CCCNc1nc(C)cc(-c2cc(C(=O)NCc3ccccc3)on2)n1,12
23,CCOC(=O)C1(CCOc2ccccc2)CCN(Cc2cc(OC)ccc2OC)CC1,-60.1
24,OC1(c2ccc(Cl)cc2)CCN(Cc2c[nH]c3ccccc23)CC1,-27.6
25,CC1(C)CC(NC(=O)COc2ccc3ccc(=O)oc3c2)CC(C)(C)N1,13.6
26,CCN(CCCNC(=O)Cn1ncc2c([nH]c3ccccc32)c1=O)Cc1ccccc1,-2.84
27,O=C(Nc1c(-c2ccc(F)cc2)nc2ccccn12)c1ccc(F)cc1,-4.64
